About 760 (36%) of roughly 2,100 compounds were called active. A selection follows. A number with no mark means an inactive call.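 Rule for the calls: active = thallium-flux fluorescence traces judged by eye to show enhanced or reduced glutamate response, manual score 1 or -1, so both directions (some results past the limit were not filed as active); inactive = the rest, including fluorescent or raised-baseline compounds.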
Assay: non-GIRK thallium flux modulation in mGlu8 cells, confirmation, counter-screen for GIRK activator project, cell-based, HEK-293 rmGlu8, no GIRK (AID 623868);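 note: extra codes mark interference with 3 for fluorescent and 4 for baseline rise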
Conditions: thallium flux fluorescence, at 10 µM, actives lie on both sides, codes: 1 enhancer, -1 blocker, 0 none, thallium stimulus containing EC20 glutamate

| SMILES | manual score |
| --- | --- |
| CC1CC2=C(CC1/C=N/NC(N)=S)C(C)(C)CCC2 (centres undefined) | 0 |
| O=C1c2cccc3c(O)ccc(c23)C(=O)N1Cc1ccccc1 | 3 |
| CN(C)S(=O)(=O)N(CC(=O)Nc1ccc2ccccc2c1)c1ccccc1 | 0 |
| CCCCn1c(SCC(=O)Nc2ccc(OC)cc2)nc2ccc(N3CCOCC3)cc2c1=O | 0 |
| COC(=O)c1ccc(Cl)c(NC(=O)CN2CCN(C)CC2)c1 | 0 |
| O=C(CSc1c[nH]c2ccccc12)NCc1ccc2c(c1)OCO2 | 0 |
| COc1ccc(N2CCN(c3nc4c(c(=O)n(C)c(=O)n4C)n3Cc3ccccc3)CC2)cc1 | 0 |
| CCOC(=O)c1c(NC(=O)CSc2nnc(Cc3csc(N)n3)n2C)sc(C)c1C | -1 (active) |
| CC1CCc2c(sc(NC(=O)C(=O)NCc3ccco3)c2C#N)C1 (centres undefined) | 1 (active) |
| CCN(CC)c1cnn(C/C(=N\OC)c2ccc(Cl)cc2)c(=O)c1Br | -1 (active) |
| O/N=C/c1cc(Cl)ccc1OCc1cccc2ccccc12 | 0 |
| Cc1[nH]n(-c2ccccc2)c(=O)c1/C=N/c1ccccn1 | 1 (active) |
| CCOc1ccccc1Cn1c(=O)oc2ccc(C)cc21 | 0 |
| O=c1sc(N2CCN(c3ccccc3F)CC2)nc2ccsc12 | 0 |
| CCOC(=O)c1cc2n(c1N)-c1ccccc1C2=O | 3 |
| CC(C)CNC(=S)NC(=O)c1ccc(Cl)cc1Cl | 1 (active) |
| Cn1nc(C(F)(F)F)c2cc(NC(=O)OCc3ccc(F)cc3)sc21 | 0 |
| CN=C1S/C(=C\c2cc(C)n(-c3ccccc3F)c2C)C(=O)N1C | 0 |
| O=C(Nc1ccc(CN2CCOCC2)cc1)c1cc2ccccn2n1 | 0 |
| CN1C=CC2=C(C#N)C(N)C(C#N)(C#N)[C@H](c3ccccc3)[C@H]2C1 (some centres undefined) | 3 |
| CS(=O)(=O)N(CC(=O)NCc1ccco1)c1ccc(Cl)c(C(F)(F)F)c1 | 0 |
| C=CCn1c(-c2cccs2)nc2ccccc21 | 0 |
| C=CCNC(=O)NC(=S)c1ccccc1 | 1 (active) |

| SMILES | manual score |
| --- | --- |
| C=CCn1c(=S)[nH]c2sc3c(c2c1=O)CCC3 | 1 (active) |
| Cn1c(NCc2cccc(Br)c2)nc2ccccc21 | 0 |
| CC1CCN(CC(O)COC2CCC(C(C)(C)C)CC2)CC1 (centres undefined) | 0 |
| CC(C)CCn1c(SCC#N)nc2c(sc3ccccc32)c1=O | 0 |
| Cc1ccccc1C(=O)Nc1nc(=S)ss1 | 1 (active) |
| CCC1CCCCN1C(=O)CSc1nnc(-c2ccco2)o1 (centres undefined) | 0 |
| CCC(=O)c1ccc(N2CCN(C(=O)c3cc([N+](=O)[O-])ccc3N3CCN(C)CC3)CC2)c(F)c1 | 0 |
| CCN(CC)S(=O)(=O)c1cccc(-c2n[nH]c(=S)n2/N=C/c2ccc(C(=O)OC)cc2)c1 | 1 (active) |
| O=C(NNC(=S)Nc1cccc2ccccc12)c1cccc(Br)c1 | 1 (active) |
| CCN(C(=O)COc1cc(=O)n(CC)c2ccccc12)c1cc(Cl)ccc1OC | 0 |
| CC(C)N(Cc1nc(-c2ccccc2)no1)C(=O)CSc1ccccc1 | 0 |
| COc1ccccc1C(=O)NNC(=S)NC(=O)c1sc2ccccc2c1Cl | 1 (active) |
| Cc1ccc(OCC(=O)NNC(=O)C(=O)NC(C)(C)C)cc1 | 1 (active) |
| Cc1ccc(-c2cn(-c3ccccc3)c(SCC(=O)NC3CCS(=O)(=O)C3)n2)cc1C (centres undefined) | 1 (active) |
| Fc1cccc(-n2c(-c3ccco3)nc3nc4ccccc4nc32)c1 | 0 |
| O=C(NC(=S)NC1CCCCCC1)c1cncc(Br)c1 | 1 (active) |
| CCOc1ccc(-c2nc(-c3cccnc3)no2)cc1OCC | 0 |
| CCOC(=O)N1CCC(n2c(=S)[nH]c3ccccc3c2=O)CC1 | 1 (active) |
| CC/C(=N\NC(=S)Nc1cc(C)ccc1C)c1ccc(OC(F)F)cc1 | 0 |
| COc1ccc(C)cc1S(=O)(=O)Nc1cccc(Cl)c1Cl | 0.5 |
| O=C(NC(=S)Nc1ccccc1N1CCCC1)c1ccc(-c2cccc([N+](=O)[O-])c2)o1 | 0.5 |
| O=C(NC(=S)Nc1ccccc1N1CCOCC1)c1ccco1 | 1 (active) |
| CC(C)COn1c(=S)[nH]c2ccccc2c1=O | 1 (active) |

| SMILES | manual score |
| --- | --- |
| Cc1ccc(C)c2[nH]c(=O)c(CN(CCN3CCCC3)C(=O)Nc3ccc(F)cc3)cc12 | 0 |
| N#C/C(=C/c1ccc(N2CCOCC2)o1)c1nc2ccccc2[nH]1 | 3 |
| C=CCn1c(=S)[nH]c2ccccc2c1=O | 1 (active) |
| O=S(=O)(Cc1ccccc1)N1CCc2ccccc21 | 3 |
| CCOC(=O)c1c(NS(=O)(=O)c2ccc(Br)cc2)sc2c1CCC2 | 1 (active) |
| N=c1n(CCN2CCCCC2)c2ccccc2n1CC(O)COc1ccccc1 (centres undefined) | 0 |
| COc1ccc(-c2nnc(Nc3nc4c(OC)cccc4s3)o2)cc1 | 1 (active) |
| Cc1ccc(S(=O)(=O)N/N=C/c2ccc(OC3CSC3)cc2)cc1 | 0 |
| O=C(NNC(=O)c1sccc1-n1cccc1)c1cccc(Cl)c1 | 1 (active) |
| Cc1cc(NC(=O)CSc2nc3ccccc3c(=O)n2Cc2ccccc2)no1 | 0 |
| Cc1cccc(NC(=S)NNC(=O)c2sccc2C)c1 | 1 (active) |
| O=C(COc1ccc2ccccc2c1CN1CCOCC1)N1CCc2ccccc21 | 0 |
| CCOC(=O)C(C)Sc1nc2c(cnn2-c2ccc(C)cc2)c(=O)[nH]1 (centres undefined) | 0 |
| CCc1c(O)nc(SCC(=O)Nc2ccc(OC)cc2)n(C2CCCCC2)c1=O | 0 |
| O=C(CC(=O)c1cc(Cl)ccc1O)c1ccccc1 | 1 (active) |
| Cc1c(C)[n+](=O)c2c(n1[O-])CCC2 | 0 |
| CCCn1c(=O)c2ccccc2n2c(SCc3nc4ccccc4s3)nnc12 | -1 (active) |
| Cc1ccc(NC(=O)COC(=O)/C=C/c2ccco2)cc1S(=O)(=O)N(C)C | 0 |
| O=C(CCSCc1cccc(Cl)c1)NCCc1ccc(Cl)cc1 | 0 |
| O=S(=O)(Nc1cc(Cl)ccc1N1CCCCC1)c1cccs1 | 1 (active) |
| COc1ccc(C(C)N2CC34C=CC(O3)C(C(=O)OCC(C)C)C4C2=O)cc1 (centres undefined) | 0 |
| COc1cc(OC)cc(-c2nnc(Nc3nc4c(F)cccc4s3)o2)c1 | 1 (active) |
| COC(=O)C1=NN(c2ccccc2)C2C(=O)N(c3ccccc3OC)C(=O)C12 (centres undefined) | 0 |

Source: PubChem BioAssay AID623868 (Vanderbilt High Throughput Screening Facility, 2012)
